# Laboratory results: PubChem BioAssay (NCI)
# The panel holds about 83,000 compounds, 20% with a hit somewhere; the sample as a whole holds those more often.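 Activity criterion: percent growth below 10, measured after cells in 96-well plates were exposed to a single compound concentration for 48 hours.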 Unmarked numbers belong to inactive results. Calls of active or inactive are those of the source.
# What was measured:
# Assay in all cases: NCI-60 one-dose screen, 48 h (100 = growth as untreated, 0 = no growth, -100 = all killed)
# Conditions in all cases: 10 µM unless noted
# DU-145 prostate = test system: DU-145 prostate
# K-562 leukemia = test system: K-562 leukemia
# MALME-3M melanoma = test system: MALME-3M melanoma
# MDA-MB-231 breast = test system: MDA-MB-231 breast
# RXF 393 renal = test system: RXF 393 renal
# SF-268 CNS = test system: SF-268 CNS
# SF-295 CNS = test system: SF-295 CNS
# SF-539 CNS = test system: SF-539 CNS
# UACC-257 melanoma = test system: UACC-257 melanoma
# M14 melanoma = test system: M14 melanoma
# HCT-15 colon = test system: HCT-15 colon
# HT29 colon = test system: HT29 colon
# SNB-75 CNS = test system: SNB-75 CNS
# SNB-19 CNS = test system: SNB-19 CNS
# U251 CNS = test system: U251 CNS
# PC-3 prostate = test system: PC-3 prostate
# SK-MEL-5 melanoma = test system: SK-MEL-5 melanoma
# UACC-62 melanoma = test system: UACC-62 melanoma
# LOX IMVI melanoma = test system: LOX IMVI melanoma
# SK-MEL-28 melanoma = test system: SK-MEL-28 melanoma
Compound,growth (DU-145 prostate),growth (K-562 leukemia),growth (MALME-3M melanoma),growth (MDA-MB-231 breast),growth (RXF 393 renal),growth (SF-268 CNS),growth (SF-295 CNS),growth (SF-539 CNS),growth (UACC-257 melanoma),growth (M14 melanoma),growth (HCT-15 colon),growth (HT29 colon),growth (SNB-75 CNS),growth (SNB-19 CNS),growth (U251 CNS),growth (PC-3 prostate),growth (SK-MEL-5 melanoma),growth (UACC-62 melanoma),growth (LOX IMVI melanoma),growth (SK-MEL-28 melanoma)
O=CN1N=C(c2ccc(Cl)cc2)CC1c1cccc(Nc2ccnc3cc(Cl)ccc23)c1 (stereo not given),14%,3.74% (active),8.98% (active),30.6%,-0.443% (active),36.7%,-10.4% (active),-25.9% (active),12.1%,16.2%,16.9%,3.98% (active),1.24% (active),43.3%,13%,12.8%,-63.2% (active),30.3%,11.3%,39.3%
COc1cnc2c(c1)C(=O)c1c-2n(CCCN2CCOCC2)c(=O)c2cc(F)ccc12,3.8% (active),12.4%,-31.8% (active),40.6%,-30.1% (active),3.55% (active),-21.1% (active),-61.4% (active),-10.6% (active),0.95% (active),8.29% (active),-27.5% (active),-19.1% (active),14.5%,-27.7% (active),12.1%,-95.1% (active),-52% (active),-50.3% (active),18.6%
O=CN1N=C(c2ccc(Nc3ccnc4cc(Cl)ccc34)cc2)CC1c1ccc(Cl)cc1 (stereo not given),10%,9.53% (active),34.5%,31.2%,17.5%,34.9%,-1.08% (active),-0.113% (active),77.7%,39.3%,16.4%,5.55% (active),4.26% (active),44.5%,27.6%,32.3%,-27.4% (active),28.7%,32%,39.2%
O=C(O)CCC(=O)OC[C@@H](NC(=O)C(Cl)Cl)[C@H](O)c1ccc([N+](=O)[O-])cc1,110%,98.6%,96%,103%,104%,109%,101%,100%,104%,98%,93.9%,95.8%,88%,99.4%,99.3%,87.5%,89.8%,98%,96.7%,106%
c1ccc(-c2n(Cc3ccc4ccccc4c3)cc[n+]2Cc2ccc3ccccc3c2)cc1,4.64% (active),-36.7% (active),-67.8% (active),-82.7% (active),-84.7% (active),-58.2% (active),-51% (active),-34.7% (active),-57.1% (active),-60.5% (active),15.2%,-83.8% (active),-29.5% (active),-32.4% (active),-93.5% (active),-58.8% (active),-98.4% (active),-80% (active),-92.5% (active),-84.2% (active)
CCN(CC)CCSc1ncnc2c1cnn2-c1ccc(S(N)(=O)=O)cc1,97%,63.2%,69.1%,93.3%,34.2%,105%,54.5%,94.4%,65.5%,98.6%,89%,85.7%,108%,107%,92.9%,85.7%,79.1%,92.7%,87%,92.8%
CCSc1nc(-c2ccco2)n2nc(-c3ccco3)cc2n1,118%,116%,116%,88.1%,101%,113%,101%,100%,102%,121%,78.1%,99.4%,83.2%,113%,96.8%,95.7%,78.3%,89.8%,88.3%,120%
